Screening results as filed in PubChem.
VDR inhibitor = Inhibitors of the vitamin D receptor (VDR): qHTS. AID 504847, 2011. VDR-SRC2-3 peptide fluorescence polarization, 2 h. Potency, µM, for inactives: max response, negative = inhibition, actives largely listed as inhibitors. Vitamin D3 receptor (Homo sapiens), P11473. 400,000 tested, 0.93% active; note: potency is the fitted concentration of half-maximal effect; % is set by controls: 0 for no effect and ±100 for the full control effect
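Fluorescence polarization assay of small-molecule disruption of VDR binding to coregulator peptide SRC2-3. Compounds and controls pin-transferred, then read after 2 h incubation at ambient room temperature.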
CBFb RUNX1 block = qHTS Assay for Compounds Blocking the Interaction Between CBF-beta and RUNX1 for the Treatment of Acute Myeloid Leukemia | 230,000 tested, under 10 active | AID 1477, 2009 | AlphaScreen CBFb-His/RUNX1-biotin binding, biochemical | Potency, µM (top dose mostly 59.8 µM), for the others: at the highest dose activity, negative = inhibition, usual class: inhibitors; note: % of control where 0% means no effect
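His-tagged CBF-beta and biotinylated RUNX1 (30 nM each) were premixed 20 min at room temperature, exposed to compound for 15 min, then given nickel-chelate and streptavidin AlphaScreen beads (50 ng each). After 90 min, AlphaScreen signal was read.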
MBNL1-CUG inh = qHTS Assay for Inhibitors of MBNL1-poly(CUG) RNA binding; TR-FRET MBNL1-His/biotin-(CUG)12 binding, 665/545 ratio; Potency, µM (top dose mostly 57.5 µM), for the others: at the top dose activity change, negative = inhibition, usual class: inhibitors; 280,000 tested, 0.036% active; Muscleblind-like protein 1 (Homo sapiens), Q9NR56; active = well fitted inhibition curve with a large enough effect in the signal ratio, with a control signal flat, not every such curve was filed as active; inconclusive = small, poorly fitted or top-dose-only effect, or effect the other way, or a change in a side signal; inactive = no such curve, though single readings can be large or run the other way; the % refers to the signal ratio; note: potency is the fitted concentration of half-maximal effect; % is set by controls: 0 for no effect and ±100 for the full control effect
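TR-FRET readout: Ex 340 nm, 665/545 nm emission ratio, normalized to buffer-only (basal) and MBNL1-(CUG)12 controls. Complex of MBNL1-His with Biotin-(CUG)12, compounds 92 nM–58 uM, incubated 60 min at room temperature.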
PLK1 PBD block = qHTS for Inhibitors of PLK1-PDB (polo-like kinase 1 - polo-box domain): Primary Screen. Serine/threonine-protein kinase PLK1 (Homo sapiens), P53350. Potency, µM, inactives show max response, negative = inhibition, hits mostly inhibitors. 360,000 tested, 2.8% active. AID 720504, 2013. Plk1 PBD binding of FITC phosphopeptide, fluorescence polarization; note: potency is the fitted concentration of half-maximal effect; series mostly up to about 57 µM; % is set by controls: 0 for no effect and ±100 for the full control effect; nearly all actives have a fitted effect of over 65% in size
Target sequence (P53350 whole entry, looked up, the tested form may be a part): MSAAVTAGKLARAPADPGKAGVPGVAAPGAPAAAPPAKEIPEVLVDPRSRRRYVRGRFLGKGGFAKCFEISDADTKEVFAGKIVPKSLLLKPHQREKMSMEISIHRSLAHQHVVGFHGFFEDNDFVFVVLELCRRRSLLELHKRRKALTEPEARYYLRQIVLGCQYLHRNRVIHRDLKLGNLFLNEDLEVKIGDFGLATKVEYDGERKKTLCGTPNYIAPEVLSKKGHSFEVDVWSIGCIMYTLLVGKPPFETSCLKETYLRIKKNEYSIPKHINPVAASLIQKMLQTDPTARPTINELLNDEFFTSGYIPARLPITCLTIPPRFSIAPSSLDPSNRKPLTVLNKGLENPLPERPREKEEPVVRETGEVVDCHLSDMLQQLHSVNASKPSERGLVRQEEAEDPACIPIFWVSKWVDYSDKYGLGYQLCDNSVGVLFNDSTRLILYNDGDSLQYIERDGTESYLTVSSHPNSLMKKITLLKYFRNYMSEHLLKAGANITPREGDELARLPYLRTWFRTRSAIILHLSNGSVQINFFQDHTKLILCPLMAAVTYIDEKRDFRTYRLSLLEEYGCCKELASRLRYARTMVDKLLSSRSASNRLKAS
KCNH2 3.1 block = qHTS for Inhibitors of KCHN2 3.1: Mutant qHTS; 340,000 tested, 0.95% active; activity change, % (tested at about 1.8 µM); U2OS KCNH2 3.1, thallium flux FluxOr; stronger effect = lower value;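 active = maximum activity change below -70%; inconclusive = maximum activity change from -70% to -50%; inactive = maximum activity change above -50%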;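 note: thallium influx rate constant from kinetic fluorescence after stimulation buffer; % is set by controls: 0 for no effect and ±100 for the full control effect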
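Measured as rate of thallium-driven FluxOr signal in transduced U2OS cells carrying the 3.1 channel, read kinetically for 2 min upon stimulation; values are rate constants scaled to DMSO control wells.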
hERG WT inh = qHTS for Inhibitors of KCHN2 3.1: Wildtype qHTS; Voltage-gated inwardly rectifying potassium channel KCNH2 (Homo sapiens), Q12809; 340,000 tested, 0.37% active; U2OS, BacMam KCNH2, thallium flux FluxOr; stronger effect = lower value; activity change, % at 1.84 µM; AID 720551, 2013;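 active = maximum activity change below -70%; inconclusive = maximum activity change between -70% and -50%; inactive = maximum activity change above -50%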; note: % is set by controls: 0 for no effect and ±100 for the full control effect
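U2OS cells were transduced with wild-type KCNH2 virus (2.03 x 10^8 / mL) for 4 h at room temperature, then cultured overnight at 37 C. Thallium flux was read with FluxOr dye. Rate constants were normalized to DMSO controls.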
Active calls of the source: *; ? = inconclusive; . = not tested or not shown; [ ] = dose if it differs, or a comment. Hits are enriched below; roughly 3.8% of the tested compounds scored in any of these assays. Unless noted, calls come from the whole dose curve; as a rule, active = well fitted curve in the direction sought with a large enough effect; inconclusive = small, poorly fitted or top-dose-only effect, or another doubt; inactive = no such curve, though single readings can be large; an effect the other way counts as inactive or inconclusive.

SMILES | VDR inhibitor | CBFb RUNX1 block | MBNL1-CUG inh | PLK1 PBD block | KCNH2 3.1 block | hERG WT inh
COCCNC(=S)NN(c1ccccc1)c1ccccc1 | -13% | -4% | -3% | 27µM* | -6 | 1
CCOC(=O)c1c(C)oc2nc(C)nc(NCCCN3CCN(c4cccc(C)c4)C(C)C3)c12 (centres undefined) | 16% | . | . | . | . | .
O=C(NCCN1C(=O)C2C3C=CC(C3)C2C1=O)NCc1ccccc1 (centres undefined) | 89µM* | -3% | -6% | 6% | -3 | 10
Cc1cc(C)c2c(=O)n(CC(=O)N3CCC(N4CCCCC4)CC3)sc2n1 | 20µM* | -2% | 7% | 3µM* | 10 | -4
Cc1ccccc1NC(=O)c1cc([N+](=O)[O-])ccc1NCCN1C(=O)CCC1=O | -14% | 5% | ? | -11% | -159* | 5
COc1ccc(C(=O)OCC(=O)Nc2cc(C)c(C)cc2[N+](=O)[O-])cc1 | -11% | -7% | -20% | -10% | 2 | .
COCC(=O)Nc1cc([N+](=O)[O-])ccc1C | -4% | 0% | 20% | 12µM* | 7 | -8
COc1ccc(-c2nnc3ccc(SCC(=O)N4CCOCC4)nn23)cc1 | -3% | 18% | ? | -32% | -1 | -20
Cc1ccc(-c2nn(CC(=O)NC3CCCC3)c3c2cnc2ccc(F)cc23)cc1C | 2% | . | . | . | . | .
CCOC(=O)c1c(NC(=O)c2cccs2)sc(C(=O)N2CCOCC2)c1C | 20% | . | . | -13% | 11 | 5
CCOc1cc(/C=C2/C(=O)ON=C2C)ccc1OCc1ccccc1F | -83% | -16% | -3% | 0.84µM* | -10 | 1
Cc1ccc(S(=O)(=O)Nc2cccnc2)cc1 | ? | 0% | -9% | 21µM* | 18 | -7
COc1cc(/C=C2/S/C(=N/S(=O)(=O)Cc3ccccc3)NC2=O)c([N+](=O)[O-])cc1OC | -13% | 3% | . | 24µM* | -18 | 1
Cc1ccc(C(=S)N2CCN(Cc3ccccc3)CC2)s1 | ? | -1% | -6% | 3µM* | -21 | -7
CCCCc1nc2c(c3c1C[C@H](C)OC3)CN(S(=O)(=O)c1ccc(C#N)cc1)CC2 | . | 0%[13.1 µM] | . | . | . | .
CCOC(=O)c1ccccc1NC(=O)CN1C(=O)CC(c2ccccc2)Sc2ccccc21 (centres undefined) | -6% | . | . | . | . | .
Cc1nc(C)c(-c2ccc(SCc3ccc(Cl)cc3)nn2)s1 | -19% | . | 34% | -13% | 3 | 2
CN1Cc2sc(NC(=S)NC(=O)c3ccccc3)c(C#N)c2CC1(C)C | ? | -19% | ? | 13µM* | -9 | 5
CC1=C(C)/C(=N\OS(=O)(=O)c2ccccc2)C=CC1=O | 35µM* | 3% | 5% | ? | -3 | 14
COc1cc(C2Nc3ccccc3C(=O)N2Cc2ccccc2)ccc1OCc1ccccc1 (centres undefined) | -9% | . | . | . | . | .
O=C(NNS(=O)(=O)c1ccccc1[N+](=O)[O-])c1ccc(F)cc1 | -4% | 2% | 14% | -3% | 3 | -11
Cc1sc(NC(=O)CCC(=O)O)c(C(N)=O)c1-c1ccccc1 | ? | -14% | -3% | 13µM* | 3 | 12
Cc1nccn1CCCN1C(=O)OC2(CCCCC2)C1(C)O (centres undefined) | -5% | -12% | ? | 21µM* | -2 | 2
COc1ccc(Oc2nc3c(C)cccn3c(=O)c2/C=C(\C#N)c2nc3ccccc3[nH]2)cc1 | -10% | . | . | . | . | .
c1ccc(N2CCN(c3nc(-c4ccccn4)nc4ccccc34)CC2)cc1 | -5% | . | 14% | 11µM* | ? | -26
SMILES | VDR inhibitor | CBFb RUNX1 block | MBNL1-CUG inh | PLK1 PBD block | KCNH2 3.1 block | hERG WT inh
Cc1cccc(NC(=O)c2cccc3c2-c2ccccc2C3=O)n1 | -5% | 0% | ? | 1% | -7 | 6
CCOC(=O)c1cccc(NC(=O)c2ccc3snnc3c2)c1 | 23% | . | . | . | . | .
CCCCCCCCOC(=O)c1c(CSC(=N)N)n(C)c2cc(Br)c(OC(C)=O)cc12 | -6% | 7% | 6% | 0% | -102* | -95*
CCOC(=O)c1sc2nc(CSc3ccccc3)nc(N3CCC(C(N)=O)CC3)c2c1C | -28% | -2% | . | -17% | -191* | -225*
[O-]/[N+](=C\c1ccccc1)c1ccccc1 | -15% | . | . | -12% | . | .
O=C(NCCCn1ccnc1)/C(=C/c1cccs1)NC(=O)c1ccco1 | -4% | 3% | 19% | -2% | -43 | 2
Cc1ccccc1CC1(CO)CCCN(C(=O)c2ccoc2)C1 (centres undefined) | . | . | . | 5% | -9 | 7
O=C(CCl)c1cc2c3c(c1)CC(=O)N3CCC2 | ? | . | -7% | 1.2µM* | 3 | 1
COc1ccc(Br)cc1/C=C/C(=O)NC(=S)Nc1ccc(Cl)c(C(=O)O)c1 | ? | 2% | -2% | -17% | -7 | -5
Cc1ccc(-c2cc[n+](Cc3ccccc3)cc2)cc1 | ? | -1% | 23% | 19µM* | -1 | 5
Cc1cc(NC(=O)CSc2nnnn2Cc2ccccc2)no1 | -13% | -3% | -3% | 21µM* | -18 | 0
CCOC(=O)c1ccc(N2CCN(c3cc(C)ccc3C)CC2)c(NC(=O)Nc2ccccc2)c1 | 14% | . | . | . | . | .
O=C(CCCNC(=O)c1ccc(Cl)cc1)NCc1ccc(F)cc1 | ? | . | 3% | 27µM* | -1 | -8
Cc1cc(C)nc(N/N=C/c2ccccc2)n1 | 0% | 0% | ? | -6% | 5 | -7
COc1ccccc1N1CCN(c2nc3c(S(=O)(=O)c4ccccc4)nnn3c3ccc(Cl)cc23)CC1 | -4% | . | . | . | . | .
Cc1cccn2c(CNC3CCCc4ccccc43)c(C(=O)N3CCCCC3)nc12 (centres undefined) | -6% | -1% | -9% | 5% | -182* | -3
COc1ccc(N2C(=O)c3ccccc3S2(=O)=O)cc1 | -11% | 11% | -5% | -15% | 9 | -8
CC1CCCN(S(=O)(=O)c2cccc(-c3cn4cccnc4n3)c2)C1 (centres undefined) | -9% | 7% | 7% | -17% | -110* | 7
CC(C)(C)C(=O)NCC(c1ccc2c(c1)OCO2)N1CCOCC1 (centres undefined) | -2% | . | . | . | . | .
CC(=O)c1ccc(NC(=O)C2C3C=CC(C3=C(c3ccccc3)c3ccccc3)C2C(=O)O)cc1 (centres undefined) | -21% | -8% | -18% | 42µM* | -4 | -6
O=[N+]([O-])c1ccc(OCCCCN2CCCCC2)cc1 | -1% | 3% | ? | -5% | -27 | 58
